High-throughput results deposited in PubChem by National Center for Advancing Translational Sciences (NCATS).
Only some compounds are listed: those with a hit (about 2.4% of all), similar ones and a draw of the others.
D2 PAM-1 – HTS Assay for Positive Allosteric Modulators of the Human D2 Dopamine Receptor: Primary Screen for Potentiators | D(2) dopamine receptor (Homo sapiens), P14416 | potentiation, % at 10 µM | HEK293 T-REx D2, calcium flux, EC20 dopamine potentiation | 340,000 tested, 0.34% active;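 active = potentiation over 3 SD above the plate norm, cut at about 30% in these data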
Target sequence (P14416 whole entry, looked up): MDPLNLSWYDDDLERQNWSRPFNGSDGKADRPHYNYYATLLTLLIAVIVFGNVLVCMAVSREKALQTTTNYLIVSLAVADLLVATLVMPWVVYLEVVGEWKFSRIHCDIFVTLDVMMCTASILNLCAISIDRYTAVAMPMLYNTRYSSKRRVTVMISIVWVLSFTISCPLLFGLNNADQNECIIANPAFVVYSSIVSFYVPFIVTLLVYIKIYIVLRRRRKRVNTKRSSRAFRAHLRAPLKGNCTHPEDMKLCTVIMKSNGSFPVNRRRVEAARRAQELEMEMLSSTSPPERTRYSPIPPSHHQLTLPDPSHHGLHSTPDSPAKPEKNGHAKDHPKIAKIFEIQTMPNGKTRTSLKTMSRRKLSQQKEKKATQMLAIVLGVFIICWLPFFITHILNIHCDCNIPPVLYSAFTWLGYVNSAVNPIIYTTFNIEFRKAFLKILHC
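Cells plated with tetracycline inducer and held overnight at 30 C; calcium dye loaded 30–90 min at room temperature; baseline taken, compound added and read 180 s; EC20 dopamine then added and read 180 s.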
D2 PAM-2 – Beta-Arrestin HTS for Positive Allosteric Modulators of the Human D2 Dopamine Receptor: Potentiators | D(2) dopamine receptor (Homo sapiens), P14416 | AID 624464, 2012 | potentiation, % (test concentration not listed) | DiscoveRx D2 beta-arrestin cells, luminescence, 90 min; 100% = 57 uM dopamine signal | 360,000 tested, 0.23% active; in the data active = potentiation above about 50%; inconclusive = mostly about 30% to 49%
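PathHunter D2 cells, attached overnight at 37 deg C, received compound in DMSO plus dopamine at EC20 (50 nM final) for 90 min at 37 deg C. Beta-arrestin recruitment was read as luminescence after 1 h with detection reagent at ambient temperature.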
D2 ag-1 – Beta-Arrestin HTS for Positive Allosteric Modulators of the Human D2 Dopamine Receptor: Agonists | D(2) dopamine receptor (Homo sapiens), P14416 | DiscoveRx PathHunter D2 beta-arrestin, luminescence, 90 min; 100% = 57 uM dopamine signal | activation, % (concentration not given with the values) | 360,000 tested, 0.084% active; in the data active = activation above about 40%; inconclusive = between about 15% and that limit
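Agonist mode: compounds alone added to overnight-plated D2 PathHunter cells for 90 min at 37 C, with 57 uM final dopamine (EC100) defining full response. Beta-arrestin recruitment detected by chemiluminescent reagent, read after 1 h at ambient temperature.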
D2 antag – HTS Assay for Allosteric Antagonists of the Human D2 Dopamine Receptor: Primary Screen for Antagonists | HEK293 TREx D2 cells, calcium flux, dopamine EC80 | 340,000 tested, 2% active | inhibition, % at 10 µM; in the data active = inhibition above about 30%; inactive = below that, where a call was filed
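Calcium mobilization kinetics were recorded at 1 s intervals in tetracycline-induced HEK293 T-REx D2 cells, first for 180 s after compound addition and then 180 s after EC80 dopamine.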
D2 ag-2 – HTS Assay for Allosteric Agonists of the Human D2 Dopamine Receptor: Primary Screen for Agonists | HEK293 T-REx D2 cells, calcium flux agonist mode | activation, % at 2 µM | 340,000 tested, 0.53% active;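 active = activation over 3 SD above normal in the single-dose calcium agonist read, cut at about 30% in these data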
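Tetracycline-induced HEK293 Trex cells with D2 receptor force-coupled to calcium signaling, plated overnight at 30 C and loaded with no-wash calcium dye. Calcium flux read kinetically for 180 s after compound addition; responses flag agonists.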
Large screens that a line does not name were inactive; ! = not active in a repeat.

O=C1CC(c2nc3ccccc3n2Cc2c(F)cccc2Cl)CN1c1cccc(C(F)(F)F)c1 (stereo not drawn)	none (no result: D2 PAM-2, D2 ag-1, D2 antag)
Cc1cc(C)nc(NC(=S)Nc2cccc(F)c2)c1	none
CCN(Cc1ccccc1)C(=O)C1CCN(Cc2ccc(SC)cc2)CC1	D2 antag 80.6
CNCc1c(OCc2ccccc2F)ccc2ccccc12	D2 antag 77.8
CCOC(=O)C1CCN(C/C=C/c2ccccc2)CC1	none
CCN(CC)C(CNS(=O)(=O)c1ccc(Cl)cc1)c1ccccc1 (stereo not drawn)	D2 antag 39.3
O=C(NC1CCN(Cc2ccccc2)CC1)c1ccccc1OCc1ccccc1	D2 antag 86
S=C(NCCc1ccccc1)N1CCOCC1	none
Cc1ccc(N2C(=O)C3C4C=CC(C4)C3C2=O)cc1 (stereo not drawn)	D2 PAM-1 51
O=C(COc1ccccc1F)Nc1ccccc1OCc1cc(=O)n2ccccc2n1	none (no result: D2 PAM-2, D2 ag-1, D2 antag, D2 ag-2)
O=C(CCc1ccccc1)Nc1ccnn1C1CCN(C/C=C/c2ccccc2)CC1	none
CCOc1ccc(C(=O)NNC(=O)CN2C(=O)NC3(CCCC3)C2=O)cc1	D2 antag 42
O=C(Nc1ccc(OCc2cc(=O)n3ccccc3n2)cc1)c1ccccc1Cl	none (no result: D2 PAM-2, D2 ag-1, D2 antag)
CC(=O)c1cccc(CN2CCN(Cc3ccc(C)cc3)C(CCO)C2)c1 (stereo not drawn)	D2 antag 54.6
O=C(NC1CCN(Cc2ccccc2)CC1)c1cccc(S(=O)(=O)Nc2ccc(F)cc2)c1	D2 antag 45
OC1(c2ccc(F)cc2)CCN(Cc2cccnc2)CC1	D2 antag 34
Fc1ccc(-n2cc(CNCCc3ccccn3)c(-c3ccccc3Cl)n2)cc1	D2 antag 79.0
O=C(CC1NCCc2ccccc21)Nc1ccccc1 (stereo not drawn)	none
CCCCNC(=O)c1cc2c(C)cc(C)cc2[nH]1	D2 antag 34.1
CCOC(=O)c1ccccc1NC(=O)Cn1c(=O)n(-c2cccc(C)c2)c(=O)c2c1c1cc(C)ccc1n2C	none (no result: D2 PAM-2, D2 ag-1, D2 antag)
O=C(Oc1cccc2ccccc12)c1ccncc1	D2 antag 34
O=C(NC1CCCC1)C(c1ccncc1)N(Cc1cccs1)C(=O)c1csnn1 (stereo not drawn)	D2 antag 36
CCOc1ccccc1CNC(=O)c1ccc(N2Cc3ccccc3Oc3ncccc32)s1	none (no result: D2 PAM-2, D2 ag-1, D2 antag)
COc1ccccc1Nc1nn2c(=O)c3ccc(C(=O)NCc4cccnc4)cc3nc2s1	D2 PAM-1 30.1 (no result: D2 PAM-2, D2 ag-1)
O=C(Nc1nc(-c2ccc(S(=O)(=O)N3CCOCC3)cc2)cs1)c1ccccc1	D2 PAM-1 32.6, D2 PAM-2 inconclusive
COc1ccc(NC(=O)Cn2cc(C(=O)c3ccc(C)c(C)c3)c(=O)c3cc(OC)ccc32)cc1	none (no result: D2 PAM-2, D2 ag-1, D2 antag, D2 ag-2)
COc1ccc(NC(=S)N(CCCN2CCCC(C)C2)Cc2cccs2)cc1 (stereo not drawn)	D2 antag 49 (no result: D2 PAM-1)
CCCOc1cc(C)c(Cl)cc1S(=O)(=O)N(CC)CC	none
COC(=O)c1cc2oc3ccccc3c2n1CC(=O)Nc1ccc(C)cc1Cl	none (no result: D2 PAM-2, D2 ag-1, D2 antag)
Cc1ccc(C)c(OCC(O)CN2CCC(Cc3ccccc3)CC2)c1 (stereo not drawn)	D2 antag 47
CN(C)c1ccc(C(=O)N/N=C/c2cc(Br)cc(Br)c2O)cc1	D2 antag 32
C=CCc1ccc(OCC(O)CN2CCc3ccccc3C2)c(OC)c1 (stereo not drawn)	D2 antag 47
N/C(=N\OC(=O)c1ccc(Cl)cc1[N+](=O)[O-])c1ccccn1	D2 ag-1 63
Cc1cc(C(C)(C)C)cc(C)c1S(=O)(=O)N1CCN(C(=O)c2cc([N+](=O)[O-])c[nH]c2=O)CC1	none
CCN1C(=O)c2cccc3c(S(=O)(=O)N4CCC(C)CC4)ccc1c23	D2 antag 37
CC(=O)c1cccc(CN2CCN(CCc3ccccc3)C(CCO)C2)c1 (stereo not drawn)	D2 antag 34.3
Cc1cc(Br)ccc1NC(=O)CNC(=O)CNc1cccc([N+](=O)[O-])c1	D2 antag 31
COc1cc(NC(=S)NCc2cccnc2)cc(OC)c1	none
Cc1noc(/C=C/c2ccccc2F)c1S(=O)(=O)N1CCC(C(=O)N2CCOc3ccccc32)CC1	none (no result: D2 PAM-2, D2 ag-1, D2 antag)
CCOC(=O)Nc1ccc2c(CN3CCC(C(=O)OC)CC3)cc(=O)oc2c1	none
CCN(CC)S(=O)(=O)c1cccc(C(=O)N/N=C2\CCCC(=O)C2)c1	none
CC(C)CCSc1nc2c(c(=O)[nH]c(=O)n2C)n1CCCc1ccccc1	D2 antag 35
COc1ccc(CN2CCN(Cc3cccc(Oc4ccccc4)c3)CC2)c(OC)c1OC	D2 antag 33.9
CCc1ccccc1NC(=O)Cn1nnc(-c2nc(-c3ccc(C)cc3)no2)c1N	none (no result: D2 PAM-2, D2 ag-1, D2 antag)
O=C(NCc1ccccc1)C(c1cccnc1)N(C(=O)c1ccccn1)c1ccccc1F (stereo not drawn)	none
CCCC12CN3CC(CCC)(CN(C1)C3c1ccccc1)C2=O (stereo not drawn)	none (no result: D2 PAM-2, D2 ag-1, D2 antag)
COc1cc(NC(=O)CSc2cc(=O)n(C)c3ccccc23)cc(OC)c1OC	none (no result: D2 PAM-2, D2 ag-1, D2 antag)
CCC1(NC(C)=O)CC2CC1CC2NC(C)=O (stereo not drawn)	D2 antag 38
COc1cc(CNC(=O)c2sc3ncccc3c2-n2cccc2)cc(OC)c1OC	none (no result: D2 PAM-2, D2 ag-1, D2 antag)
O=C(CN1C(=O)c2cccnc2Oc2ccc(Cl)cc21)NC1CCCCCC1	D2 antag 41
CC1(C)ON(C2CCCCC2)[C@H]2c3nc4ccccc4n3C[C@H]21	D2 antag 39.0
COCC(=O)NC1CC2CCCC(C1)N2Cc1ccccc1 (stereo not drawn)	D2 antag 42.2
Cc1ccc(C(=O)N2CCCC(CCC(=O)N3CCN(c4ccccn4)CC3)C2)cc1C (stereo not drawn)	none
CCCCn1c2ccc(F)cc2c2nnc(SCCN3CCOCC3)nc21	none
Brc1ccccc1OCCCCN1CCCCC1	D2 antag 76
CCN(C1CCCCC1)S(=O)(=O)c1ccc(S(=O)(=O)NCCc2ccncc2)cc1	D2 antag 32.2
O=c1nc2ccccc2c2n1CC(CN1CCN(c3ccc(F)cc3)CC1)N2 (stereo not drawn)	none
